Reference: ChEMBL document CHEMBL1961873, “Compounds: GSK PKIS; Assays: Nanosyn kinase panel” (2012)

Experiments:
[1] = target: Protein kinase C gamma type (Homo sapiens) (UniProt P05129); details: at 1 µM;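 also: each value is an averaged percent inhibition of the enzyme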
[2] = target: T1, Protein kinase C iota type (Homo sapiens) (UniProt P41743); details: at 0.1 µM
T1 sequence (whole entry): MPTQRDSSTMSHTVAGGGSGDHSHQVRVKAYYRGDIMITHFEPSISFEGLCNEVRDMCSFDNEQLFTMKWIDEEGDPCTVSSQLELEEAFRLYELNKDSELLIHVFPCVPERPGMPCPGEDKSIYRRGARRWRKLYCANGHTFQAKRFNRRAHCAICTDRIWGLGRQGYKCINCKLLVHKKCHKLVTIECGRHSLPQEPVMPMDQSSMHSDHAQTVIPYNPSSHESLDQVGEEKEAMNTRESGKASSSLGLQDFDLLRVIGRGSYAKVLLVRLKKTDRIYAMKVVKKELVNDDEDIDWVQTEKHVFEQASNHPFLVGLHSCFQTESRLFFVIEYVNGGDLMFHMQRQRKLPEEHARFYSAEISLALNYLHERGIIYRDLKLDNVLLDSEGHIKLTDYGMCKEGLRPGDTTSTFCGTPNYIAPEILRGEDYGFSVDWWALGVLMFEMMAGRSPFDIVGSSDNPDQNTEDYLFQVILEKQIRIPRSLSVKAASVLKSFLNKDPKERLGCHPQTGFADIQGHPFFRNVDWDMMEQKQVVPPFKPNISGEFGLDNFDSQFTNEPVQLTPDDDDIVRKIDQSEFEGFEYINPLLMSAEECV

[3] = target: T1, Protein kinase C iota type (Homo sapiens); details: at 1 µM
[4] = target: Protein kinase C theta type (Homo sapiens) (UniProt Q04759); details: at 0.1 µM
Sequence of Protein kinase C theta type (Homo sapiens) (Q04759 whole entry, looked up): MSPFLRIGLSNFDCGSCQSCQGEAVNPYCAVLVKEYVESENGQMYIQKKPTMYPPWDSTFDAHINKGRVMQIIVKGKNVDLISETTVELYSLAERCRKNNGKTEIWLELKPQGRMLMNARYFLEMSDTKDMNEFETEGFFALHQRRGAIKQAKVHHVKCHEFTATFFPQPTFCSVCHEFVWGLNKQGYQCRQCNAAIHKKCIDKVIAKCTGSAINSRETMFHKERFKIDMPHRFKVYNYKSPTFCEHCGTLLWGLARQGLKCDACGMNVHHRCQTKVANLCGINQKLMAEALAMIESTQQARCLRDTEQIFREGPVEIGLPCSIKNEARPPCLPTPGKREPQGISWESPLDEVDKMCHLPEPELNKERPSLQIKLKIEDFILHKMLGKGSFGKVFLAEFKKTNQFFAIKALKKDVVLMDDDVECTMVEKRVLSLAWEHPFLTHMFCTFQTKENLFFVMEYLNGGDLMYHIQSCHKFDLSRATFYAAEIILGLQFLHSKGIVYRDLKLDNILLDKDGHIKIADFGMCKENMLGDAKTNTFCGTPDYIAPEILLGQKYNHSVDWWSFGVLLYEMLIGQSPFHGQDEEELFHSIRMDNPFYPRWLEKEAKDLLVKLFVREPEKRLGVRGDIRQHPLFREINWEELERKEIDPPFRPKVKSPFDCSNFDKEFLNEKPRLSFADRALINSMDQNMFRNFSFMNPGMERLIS

[5] = target: Protein kinase C theta type (Homo sapiens) (UniProt Q04759); details: at 1 µM
[6] = target: Protein kinase C beta type (Homo sapiens) (UniProt P05771); details: at 0.1 µM
Sequence of Protein kinase C beta type (Homo sapiens) (P05771 2-671 limits assumed): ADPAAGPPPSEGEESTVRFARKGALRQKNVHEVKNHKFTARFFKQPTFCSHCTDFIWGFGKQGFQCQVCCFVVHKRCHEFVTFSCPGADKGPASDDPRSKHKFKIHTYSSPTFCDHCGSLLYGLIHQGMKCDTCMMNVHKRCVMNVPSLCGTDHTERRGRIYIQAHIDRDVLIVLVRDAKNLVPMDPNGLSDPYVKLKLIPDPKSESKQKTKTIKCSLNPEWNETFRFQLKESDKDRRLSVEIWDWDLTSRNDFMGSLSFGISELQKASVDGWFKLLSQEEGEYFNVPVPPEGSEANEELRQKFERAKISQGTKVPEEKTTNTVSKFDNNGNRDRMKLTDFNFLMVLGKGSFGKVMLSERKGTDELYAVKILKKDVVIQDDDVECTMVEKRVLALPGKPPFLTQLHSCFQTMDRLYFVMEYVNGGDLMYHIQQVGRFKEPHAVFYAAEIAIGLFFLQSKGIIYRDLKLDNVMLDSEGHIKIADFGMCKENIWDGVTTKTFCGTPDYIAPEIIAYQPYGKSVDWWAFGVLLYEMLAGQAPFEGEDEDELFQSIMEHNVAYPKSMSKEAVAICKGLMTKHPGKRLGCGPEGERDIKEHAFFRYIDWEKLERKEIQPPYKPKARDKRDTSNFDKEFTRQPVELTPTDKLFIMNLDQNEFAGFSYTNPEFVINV

[7] = target: Protein kinase C beta type (Homo sapiens) (UniProt P05771); details: at 1 µM
[8] = target: T2, Serine/threonine-protein kinase D1 (Homo sapiens) (UniProt Q15139); details: at 0.1 µM
T2 sequence (whole entry): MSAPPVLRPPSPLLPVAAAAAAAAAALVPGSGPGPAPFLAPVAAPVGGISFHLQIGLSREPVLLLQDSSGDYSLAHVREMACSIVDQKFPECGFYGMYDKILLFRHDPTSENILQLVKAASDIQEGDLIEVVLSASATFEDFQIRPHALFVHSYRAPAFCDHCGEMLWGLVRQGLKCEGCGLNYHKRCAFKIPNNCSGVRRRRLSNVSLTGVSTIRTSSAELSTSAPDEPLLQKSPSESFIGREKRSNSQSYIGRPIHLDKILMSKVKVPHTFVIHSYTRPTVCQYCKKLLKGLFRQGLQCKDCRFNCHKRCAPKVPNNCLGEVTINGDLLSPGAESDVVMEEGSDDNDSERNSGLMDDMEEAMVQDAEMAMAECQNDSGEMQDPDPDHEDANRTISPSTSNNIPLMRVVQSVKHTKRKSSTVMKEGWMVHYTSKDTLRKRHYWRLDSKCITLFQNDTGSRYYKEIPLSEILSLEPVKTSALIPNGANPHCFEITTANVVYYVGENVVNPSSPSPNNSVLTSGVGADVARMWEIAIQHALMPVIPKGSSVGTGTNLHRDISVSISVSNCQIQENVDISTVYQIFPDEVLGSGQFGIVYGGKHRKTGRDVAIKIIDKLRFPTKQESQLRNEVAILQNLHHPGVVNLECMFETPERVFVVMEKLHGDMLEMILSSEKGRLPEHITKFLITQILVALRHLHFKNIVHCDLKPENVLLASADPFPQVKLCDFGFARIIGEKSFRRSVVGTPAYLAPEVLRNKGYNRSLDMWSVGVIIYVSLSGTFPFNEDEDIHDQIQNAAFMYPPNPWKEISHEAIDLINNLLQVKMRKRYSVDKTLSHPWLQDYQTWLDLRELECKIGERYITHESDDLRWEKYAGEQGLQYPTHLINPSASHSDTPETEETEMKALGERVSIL

[9] = target: T2, Serine/threonine-protein kinase D1 (Homo sapiens); details: at 1 µM
[10] = target: T3, Serine/threonine-protein kinase D2 (Homo sapiens) (UniProt Q9BZL6); details: at 0.1 µM;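 also: reported percent inhibition values are means, part of the GSK PKIS kinase panel screen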
T3 sequence (whole entry): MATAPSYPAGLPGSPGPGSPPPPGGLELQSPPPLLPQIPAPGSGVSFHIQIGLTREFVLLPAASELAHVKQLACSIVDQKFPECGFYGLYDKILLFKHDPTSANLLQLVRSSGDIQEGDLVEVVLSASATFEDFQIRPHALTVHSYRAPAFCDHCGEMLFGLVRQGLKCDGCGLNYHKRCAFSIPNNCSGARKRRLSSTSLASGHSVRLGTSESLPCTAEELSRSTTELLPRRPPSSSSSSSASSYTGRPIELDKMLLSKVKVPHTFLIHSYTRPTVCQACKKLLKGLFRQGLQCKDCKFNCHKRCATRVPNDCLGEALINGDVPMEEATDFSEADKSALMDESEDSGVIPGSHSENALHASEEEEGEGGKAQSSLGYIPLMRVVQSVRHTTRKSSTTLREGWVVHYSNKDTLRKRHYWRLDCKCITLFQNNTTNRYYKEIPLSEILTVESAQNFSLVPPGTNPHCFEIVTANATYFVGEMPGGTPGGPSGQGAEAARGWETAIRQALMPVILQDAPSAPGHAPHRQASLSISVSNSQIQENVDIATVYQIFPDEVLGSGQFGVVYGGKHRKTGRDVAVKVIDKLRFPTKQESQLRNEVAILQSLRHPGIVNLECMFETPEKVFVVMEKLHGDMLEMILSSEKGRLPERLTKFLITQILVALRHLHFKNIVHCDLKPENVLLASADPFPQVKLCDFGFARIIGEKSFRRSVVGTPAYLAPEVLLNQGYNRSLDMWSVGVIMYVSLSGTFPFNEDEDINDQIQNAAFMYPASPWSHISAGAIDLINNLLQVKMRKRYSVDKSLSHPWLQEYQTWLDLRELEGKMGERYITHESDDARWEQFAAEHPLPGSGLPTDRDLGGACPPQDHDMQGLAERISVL

| SMILES | inhibition [1] | inhibition [2] | inhibition [3] | inhibition [4] | inhibition [5] | inhibition [6] | inhibition [7] | inhibition [8] | inhibition [9] | inhibition [10] |
| --- | --- | --- | --- | --- | --- | --- | --- | --- | --- | --- |
| NC(=O)c1sc(-n2cnc3ccc(C(F)(F)F)cc32)cc1OCc1ccccc1Br | 3.75% | 0.8% | 0.82% | 1.63% | 2.57% | 1.28% | 1.31% | 2.72% | 3.86% | 3.59% |
| N#Cc1c(NC(=O)c2ccc(F)cc2)sc2c1CCCC2 | 0.62% | -0.52% | -1.26% | 0.53% | -0.01% | 1.04% | 0.69% | 1.57% | 2.87% | 3.3% |
| CN1CCC(n2cnc(-c3ccc(F)cc3)c2-c2ccnc(Nc3ccccc3)n2)CC1 | 33.8% | 1.53% | 1.32% | 1.16% | 4.03% | 27.4% | 66.5% | 5.32% | 39.6% | 7.44% |
| Fc1cccc(COc2ccc(Nc3ncnc4sc(-c5ccco5)cc34)cc2Cl)c1 | 1.6% | 2.45% | 2.35% | 2% | 2.39% | 1% | 1.15% | 5.24% | 6.44% | 4.13% |
| O=C(Nc1n[nH]c2cc(-c3ccc(F)cc3)ccc12)C1CC1 | 5.71% | 2.42% | 3.67% | 3% | 5.04% | 2.1% | 4.04% | 3.02% | 5.62% | 2.7% |
| Cc1ccc(O)cc1Nc1ccnc2cc(-c3ccccn3)ccc12 | 4.48% | 2.29% | 4.56% | 2.6% | 1.93% | 1.13% | 1.55% | 5.06% | 28.9% | 6.27% |
| Fc1ccc(-c2cc(-c3c[nH]nc3-c3ccccn3)ccn2)cc1 | 1.87% | 2.53% | 0.58% | 3.15% | 5.06% | 1.48% | 1.07% | 4.79% | 26.9% | 6.43% |
| CS(=O)(=O)CCNCc1coc(-c2ccc3ncnc(Nc4ccc(OCc5ccccc5)cc4)c3c2)c1 | 4.91% | 1.33% | 0.97% | 1.31% | 1.25% | -0.17% | 1.35% | 1.97% | 2.95% | 2.53% |
| COC(=O)Nc1nc2ccc(Oc3ccc(NC(=O)Nc4cccc(Cl)c4)cc3)cc2[nH]1 | -1.47% | 0.42% | 0.23% | 0.36% | 0.17% | 0.5% | 0.57% | 2.7% | 3.03% | 1.6% |
| COC(=O)c1sc(-n2cnc3cc(OC)c(OC)cc32)cc1OCc1ccccc1C(F)(F)F | 2.66% | 0.97% | 2.66% | 1.11% | 0.41% | 0.96% | 1.08% | 3.64% | 5.12% | 4.89% |
| CC(=O)Nc1cccc(C#Cc2cncnc2Nc2ccc(OCc3cccc(F)c3)c(Cl)c2)c1 | 3.97% | 0.27% | 2.04% | 0.62% | -0.6% | 1.6% | 0.79% | 1.8% | 2.69% | 1.88% |
| COc1ccc(-c2cc3c(N)ncnc3o2)cc1 | 8.58% | -0.83% | -1.03% | -1.21% | -1.64% | 0.45% | 1.65% | -1% | -1.28% | -0.34% |
| NS(=O)(=O)c1ccc(Nc2ncc(-c3ccccc3)o2)cc1 | 2.49% | 2.01% | 1.3% | 1.68% | 3.14% | 0.96% | 2.07% | 3.47% | 6.2% | 2.92% |
| CS(=O)(=O)CCNCc1ccc(-c2ccc3ncnc(Nc4ccc(OCc5ccccc5)c(C(F)(F)F)c4)c3c2)o1 | 0.29% | 1.93% | 2.76% | 1.99% | 1.95% | 1.11% | 1.5% | 3.89% | 5.55% | 3.28% |
| O=S(=O)(CCNCc1ccc(-c2ccc3ncnc(Nc4ccc(OCc5cccc(F)c5)c(Cl)c4)c3c2)o1)c1ccccc1 | 6.38% | 4.15% | 4.31% | 2.33% | 2.85% | 2.03% | 2.6% | 5.17% | 7.32% | 5.52% |
| CCn1c(-c2nonc2N)nc2ccccc21 | 4.67% | 1.65% | 6.6% | 1.58% | 6.38% | 0.96% | 7.2% | 2.23% | 5.47% | 2.41% |
| CCNC(=O)O[C@H]1CN[C@H](C#Cc2cc3ncnc(Nc4ccc(OCc5cccc(F)c5)c(Cl)c4)c3s2)C1 | 3.31% | 1.37% | 3.17% | 1.01% | 0.75% | -0.74% | 0.7% | 2.66% | 4.66% | 2.15% |
